# In PubChem BioAssay (NCI):
# About 79,000 compounds went through this panel and 15% of them were active in at least one assay; those are over-represented in the sample as a whole. Unmarked numbers belong to inactive results. Active and inactive are the calls of the source. Cut-off read from the data, not from the text of the source: active = growth inhibition above about 70%; inactive = the rest.
# Assays:
# [1] = NCI Yeast Anticancer Drug Screen. Data for the rad52 strain (AID 147);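 note: 0% = growth of vehicle-treated control cultures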; conditions: S. cerevisiae rad52 mutant growth inhibition, stronger effect = higher value
# Procedure, shortened: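 Here a repair-compromised yeast strain receives each compound; its growth is then quantified and normalised to vehicle-only controls.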
# [2] = NCI Yeast Anticancer Drug Screen. Data for the wt1 strain (AID 149);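 note: 0% = growth of vehicle-treated wt1 cultures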; conditions: S. cerevisiae wt1 strain (SPY 50644) growth inhibition, stronger effect = higher value
# Procedure, shortened: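 wt1 strain grown with compound or vehicle; inhibition taken from the growth difference.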
# [3] = NCI Yeast Anticancer Drug Screen. Data for the rad50EPP+ strain (AID 151);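 note: 0% = growth of vehicle-treated control cultures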; conditions: S. cerevisiae rad50 mutant strain, stronger effect = higher value
# Procedure, shortened: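 Read-out is yeast growth inhibition relative to vehicle; cells used were the rad50EPP+ strain.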
# [4] = NCI Yeast Anticancer Drug Screen. Data for the mgt1 strain (AID 153); conditions: S. cerevisiae mgt1 mutant growth inhibition, stronger effect = higher value
# Procedure, shortened: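 Measured: inhibition of mgt1 yeast growth by compound, normalized to vehicle-treated cultures.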
# [5] = NCI Yeast Anticancer Drug Screen. Data for the rad50 strain (AID 155);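 note: 0% = growth of vehicle-only cultures of the same strain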; conditions: S. cerevisiae rad50 strain growth inhibition, stronger effect = higher value
# Procedure, shortened: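 DNA repair mutant yeast, compound exposure, growth read-out; inhibition is taken relative to vehicle.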
# [6] = NCI Yeast Anticancer Drug Screen. Data for the mec2-1 strain (AID 157); conditions: S. cerevisiae mec2-1 strain, stronger effect = higher value
# Procedure, shortened: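 Using mec2-1 yeast: add compound, measure growth, express inhibition versus vehicle-treated cultures.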
# [7] = NCI Yeast Anticancer Drug Screen. Data for the rad14 strain (AID 159);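 note: 0% = growth of vehicle-treated control cultures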; conditions: S. cerevisiae rad14 strain growth inhibition, stronger effect = higher value
# Procedure, shortened: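 DNA repair-defective yeast, compound-exposed; % growth inhibition derived by comparison with vehicle-treated controls.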
# [8] = NCI Yeast Anticancer Drug Screen. Data for the sgs1 mgt1 strain (AID 161);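 note: 0% = growth of cultures given vehicle only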; conditions: S. cerevisiae sgs1 mgt1 strain, stronger effect = higher value
# Procedure, shortened: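 This yeast growth screen uses a strain with defined DNA-repair lesions; compound-treated growth is compared with vehicle-treated growth.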
# [9] = NCI Yeast Anticancer Drug Screen. Data for the CLN2oe strain (AID 163);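 note: 0% = growth of vehicle-only control cultures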; conditions: S. cerevisiae CLN2oe strain, stronger effect = higher value
# Procedure, shortened: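 Whole-cell yeast growth assay. A strain engineered for altered cell-cycle control received compound, and inhibition relative to vehicle-treated cultures was recorded.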
# [10] = NCI Yeast Anticancer Drug Screen. Data for the cln2 rad14 strain (AID 165);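 note: 0% = growth equal to vehicle treated cultures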; conditions: S. cerevisiae cln2 rad14 strain, stronger effect = higher value
# Procedure, shortened: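 Yeast strain cln2 rad14, bearing defects in cell cycle control and DNA repair, serves as the test system; values reflect growth inhibition compared with vehicle.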
# [11] = NCI Yeast Anticancer Drug Screen. Data for the bub3 strain (AID 167); conditions: S. cerevisiae bub3 mutant strain, stronger effect = higher value
# Procedure, shortened: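 In this screen, a yeast mutant lacking normal mitotic checkpoint function is challenged with compound. Relative growth versus vehicle gives the inhibition value.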
# [12] = NCI Yeast Anticancer Drug Screen. Data for the wt2 strain (AID 169);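 note: 0% = growth of vehicle-treated yeast cultures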; conditions: S. cerevisiae wt2 strain growth inhibition, stronger effect = higher value
# Procedure, shortened: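 Treated yeast vs. vehicle-treated yeast: growth inhibition determined.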
# [13] = NCI Yeast Anticancer Drug Screen. Data for the mlh1 strain (AID 171);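 note: 0% = growth of vehicle-treated control cultures of the same strain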; conditions: S. cerevisiae mlh1 strain growth inhibition, stronger effect = higher value
# Procedure, shortened: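 A yeast strain with a defined genetic lesion serves as the test organism. Cultures receive compound or vehicle, and growth is measured.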
# [14] = NCI Yeast Anticancer Drug Screen. Data for the sgs1 strain (AID 173);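 note: 0% = growth of vehicle-only control cultures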; conditions: S. cerevisiae sgs1 mutant, stronger effect = higher value
# Procedure, shortened: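 A genetically defined yeast mutant is incubated with the test compound, and its growth is compared to that of the same strain given vehicle.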
# [15] = NCI Yeast Anticancer Drug Screen. Data for the mlh1 rad18 strain (AID 175); conditions: S. cerevisiae mlh1 rad18 strain growth inhibition, stronger effect = higher value
# Procedure, shortened: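 Steps: expose repair-defective yeast to compound; measure growth; express inhibition against vehicle-treated controls.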
# [16] = NCI Yeast Anticancer Drug Screen. Data for the rad18 strain (AID 177); conditions: S. cerevisiae rad18 mutant growth inhibition, stronger effect = higher value
# Procedure, shortened: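 Measured value is growth inhibition of a yeast strain bearing a DNA repair alteration, referenced to vehicle-treated cells.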
# [17] = at 5.0 µM (retest, dose inferred, filed as 0.5)
# [18] = at 50.0 µM (retest, dose inferred, filed as 5.0)
structure (smiles),measurement,setting,value
CCCCCCCCCCCCCCC(C(=O)[O-])[n+]1ccccc1 (stereo unspecified),growth inhibition,[1]; at 1.2 µM,2%
same,growth inhibition,[1]; at 3.7 µM,2%
same,growth inhibition,[1]; at 11.0 µM,2%
same,growth inhibition,[1]; at 33.0 µM,-1%
same,growth inhibition,[1]; at 100.0 µM,91% (active)
same,growth inhibition,[2]; at 1.2 µM,-1%
same,growth inhibition,[2]; at 3.7 µM,-3%
same,growth inhibition,[2]; at 11.0 µM,-4%
same,growth inhibition,[2]; at 33.0 µM,-6%
same,growth inhibition,[2]; at 100.0 µM,6%
same,growth inhibition,[3]; at 1.2 µM,0%
same,growth inhibition,[3]; at 3.7 µM,4%
same,growth inhibition,[3]; at 11.0 µM,4%
same,growth inhibition,[3]; at 33.0 µM,3%
same,growth inhibition,[3]; at 100.0 µM,39%
same,growth inhibition,[4]; at 1.2 µM,2%
same,growth inhibition,[4]; at 3.7 µM,-4%
same,growth inhibition,[4]; at 11.0 µM,2%
same,growth inhibition,[4]; at 33.0 µM,-2%
same,growth inhibition,[4]; at 100.0 µM,95% (active)
same,growth inhibition,[5]; at 1.2 µM,3%
same,growth inhibition,[5]; at 3.7 µM,9%
same,growth inhibition,[5]; [17],9%
same,growth inhibition,[5]; at 11.0 µM,3%
same,growth inhibition,[5]; at 33.0 µM,4%
same,growth inhibition,[5]; [18],20%
same,growth inhibition,[5]; at 50.0 µM,98.5% (active)
same,growth inhibition,[5]; at 100.0 µM,97% (active)
same,growth inhibition,[6]; at 1.2 µM,3%
same,growth inhibition,[6]; at 3.7 µM,1%
same,growth inhibition,[6]; [17],-2%
same,growth inhibition,[6]; at 11.0 µM,-7%
same,growth inhibition,[6]; at 33.0 µM,-2%
same,growth inhibition,[6]; [18],97% (active)
same,growth inhibition,[6]; at 50.0 µM,99% (active)
same,growth inhibition,[6]; at 100.0 µM,95% (active)
same,growth inhibition,[7]; at 1.2 µM,-2%
same,growth inhibition,[7]; at 3.7 µM,13%
same,growth inhibition,[7]; at 11.0 µM,0%
same,growth inhibition,[7]; at 33.0 µM,2%
same,growth inhibition,[7]; at 100.0 µM,90% (active)
same,growth inhibition,[8]; [17],12%
same,growth inhibition,[8]; [18],45%
same,growth inhibition,[8]; at 50.0 µM,98.8% (active)
same,growth inhibition,[9]; at 1.2 µM,3%
same,growth inhibition,[9]; at 3.7 µM,3%
same,growth inhibition,[9]; at 11.0 µM,3%
same,growth inhibition,[9]; at 33.0 µM,-2%
same,growth inhibition,[9]; at 100.0 µM,26%
same,growth inhibition,[10]; [17],8%
same,growth inhibition,[10]; [18],26%
same,growth inhibition,[10]; at 50.0 µM,95.8% (active)
same,growth inhibition,[11]; at 1.2 µM,2%
same,growth inhibition,[11]; at 3.7 µM,-27%
same,growth inhibition,[11]; [17],5%
same,growth inhibition,[11]; at 11.0 µM,0%
same,growth inhibition,[11]; at 33.0 µM,-8%
same,growth inhibition,[11]; [18],91% (active)
same,growth inhibition,[11]; at 50.0 µM,97.3% (active)
same,growth inhibition,[11]; at 100.0 µM,85% (active)
same,growth inhibition,[12]; at 1.2 µM,0%
same,growth inhibition,[12]; at 3.7 µM,0%
same,growth inhibition,[12]; at 11.0 µM,-1%
same,growth inhibition,[12]; at 33.0 µM,7%
same,growth inhibition,[12]; at 100.0 µM,83% (active)
same,growth inhibition,[13]; at 1.2 µM,0%
same,growth inhibition,[13]; at 3.7 µM,-3%
same,growth inhibition,[13]; at 11.0 µM,-12%
same,growth inhibition,[13]; at 33.0 µM,-18%
same,growth inhibition,[13]; at 100.0 µM,99% (active)
same,growth inhibition,[14]; at 1.2 µM,0%
same,growth inhibition,[14]; at 3.7 µM,-3%
same,growth inhibition,[14]; at 11.0 µM,-2%
same,growth inhibition,[14]; at 33.0 µM,13%
same,growth inhibition,[14]; at 100.0 µM,95% (active)
same,growth inhibition,[15]; [17],-15%
same,growth inhibition,[15]; [18],51%
same,growth inhibition,[15]; at 50.0 µM,98% (active)
same,growth inhibition,[16]; at 1.2 µM,3%
same,growth inhibition,[16]; at 3.7 µM,8%
same,growth inhibition,[16]; at 11.0 µM,24%
same,growth inhibition,[16]; at 33.0 µM,81% (active)
same,growth inhibition,[16]; at 100.0 µM,97% (active)
CN(Cc1cnc2nc(N)nc(N)c2n1)c1ccc(C(=O)N[C@@H](CCC(=O)O)C(=O)O)cc1,growth inhibition,[1]; at 1.2 µM,-2%
same,growth inhibition,[1]; at 3.7 µM,-1%
same,growth inhibition,[1]; at 11.0 µM,8%
same,growth inhibition,[1]; at 33.0 µM,41%
same,growth inhibition,[1]; at 100.0 µM,85% (active)
same,growth inhibition,[2]; at 1.2 µM,-1%
same,growth inhibition,[2]; at 3.7 µM,-3%
same,growth inhibition,[2]; at 11.0 µM,-3%
same,growth inhibition,[2]; at 33.0 µM,6%
same,growth inhibition,[2]; at 100.0 µM,24%
same,growth inhibition,[3]; at 1.2 µM,-2%
same,growth inhibition,[3]; at 3.7 µM,-4%
same,growth inhibition,[3]; at 11.0 µM,-5%
same,growth inhibition,[3]; at 33.0 µM,1%
same,growth inhibition,[3]; at 100.0 µM,21%
same,growth inhibition,[4]; at 1.2 µM,-1%
same,growth inhibition,[4]; at 3.7 µM,-3%
same,growth inhibition,[4]; at 11.0 µM,-4%
same,growth inhibition,[4]; at 33.0 µM,1%
same,growth inhibition,[4]; at 100.0 µM,28%
same,growth inhibition,[5]; at 1.2 µM,-2%
same,growth inhibition,[5]; at 3.7 µM,1%
same,growth inhibition,[5]; [17],-2%
same,growth inhibition,[5]; at 11.0 µM,6%
same,growth inhibition,[5]; at 33.0 µM,38%
same,growth inhibition,[5]; [18],82% (active)
same,growth inhibition,[5]; at 50.0 µM,88.6% (active)
same,growth inhibition,[5]; at 100.0 µM,85% (active)
same,growth inhibition,[6]; at 1.2 µM,1%
same,growth inhibition,[6]; at 3.7 µM,2%
same,growth inhibition,[6]; [17],14%
same,growth inhibition,[6]; at 11.0 µM,17%
same,growth inhibition,[6]; at 33.0 µM,88% (active)
same,growth inhibition,[6]; [18],94% (active)
same,growth inhibition,[6]; at 50.0 µM,97.9% (active)
same,growth inhibition,[6]; at 100.0 µM,96% (active)
same,growth inhibition,[7]; at 1.2 µM,-1%
same,growth inhibition,[7]; at 3.7 µM,-5%
same,growth inhibition,[7]; at 11.0 µM,-7%
same,growth inhibition,[7]; at 33.0 µM,14%
same,growth inhibition,[7]; at 100.0 µM,72% (active)
same,growth inhibition,[8]; [17],-3%
same,growth inhibition,[8]; [18],64%
same,growth inhibition,[8]; at 50.0 µM,82.5% (active)
same,growth inhibition,[9]; at 1.2 µM,0%
same,growth inhibition,[9]; at 3.7 µM,0%
same,growth inhibition,[9]; at 11.0 µM,-7%
same,growth inhibition,[9]; at 33.0 µM,-16%
same,growth inhibition,[9]; at 100.0 µM,20%
same,growth inhibition,[10]; [17],-1%
same,growth inhibition,[10]; [18],22%
same,growth inhibition,[10]; at 50.0 µM,-6.4%
same,growth inhibition,[11]; at 1.2 µM,2%
same,growth inhibition,[11]; at 3.7 µM,-1%
same,growth inhibition,[11]; [17],-7%
same,growth inhibition,[11]; at 11.0 µM,-7%
same,growth inhibition,[11]; at 33.0 µM,-4%
same,growth inhibition,[11]; [18],63%
same,growth inhibition,[11]; at 50.0 µM,90.5% (active)
same,growth inhibition,[11]; at 100.0 µM,40%
same,growth inhibition,[12]; at 1.2 µM,-3%
same,growth inhibition,[12]; at 3.7 µM,-4%
same,growth inhibition,[12]; at 11.0 µM,-4%
same,growth inhibition,[12]; at 33.0 µM,12%
same,growth inhibition,[12]; at 100.0 µM,47%
same,growth inhibition,[13]; at 1.2 µM,-1%
same,growth inhibition,[13]; at 3.7 µM,-4%
same,growth inhibition,[13]; at 11.0 µM,-5%
same,growth inhibition,[13]; at 33.0 µM,7%
same,growth inhibition,[13]; at 100.0 µM,35%
same,growth inhibition,[14]; at 1.2 µM,-2%
same,growth inhibition,[14]; at 3.7 µM,-3%
same,growth inhibition,[14]; at 11.0 µM,3%
same,growth inhibition,[14]; at 33.0 µM,27%
same,growth inhibition,[14]; at 100.0 µM,63%
same,growth inhibition,[15]; [17],-2%
same,growth inhibition,[15]; [18],58%
same,growth inhibition,[15]; at 50.0 µM,87.8% (active)
same,growth inhibition,[16]; at 1.2 µM,-2%
same,growth inhibition,[16]; at 3.7 µM,0%
same,growth inhibition,[16]; at 11.0 µM,4%
same,growth inhibition,[16]; at 33.0 µM,30%
same,growth inhibition,[16]; at 100.0 µM,80% (active)
